{"source": "PubChem BioAssay (NCATS)", "note": "Records with an inconclusive call do not appear. A number with no mark means an inactive call. The source made the active and inactive calls. Unless noted, calls follow the shape of the full dose curve. Peptide text beside a SMILES is read from it. Potency is read from the fitted curve at half-maximal effect.", "data": [{"assay": "S16 Schwann cell PMP22 intronic element firefly luciferase assay (AID 624032; active = well fitted inhibition curve with a large enough effect; also: nearly all actives have a fitted effect of over 30% in size)", "conditions": "S16 rat Schwann cells, PMP22 element FLuc, 24 h; series mostly up to 25.7 µM; activity change, negative = inhibition: at the top concentration", "how_it_was_run": "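Rat S16 Schwann cells stably carrying firefly luciferase driven by a PMP22 intronic element, in 10% FBS, treated 24 h at 37 C. ONE-Glo luminescence normalized to PTC124 control and DMSO (0%); curves classed by r2, magnitude and activity.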", "values": [{"smiles": "CN(C)CCCOC1C(C(O)CO)OC2OC(C)(C)O[C@@H]21", "note": "(stereo not given in full)", "activity change, negative = inhibition": "52.3% [at 57.5 µM]"}, {"smiles": "CC[C@@]12CCCN3CCc4c(n(c5ccccc45)[C@](O)(C(=O)OC)C1)C32", "note": "(stereo not given in full)", "activity change, negative = inhibition": "-4.34% [at 57.5 µM]"}, {"smiles": "CN1CC(=O)N=C1N", "activity change, negative = inhibition": "6.94% [at 57.5 µM]"}, {"smiles": "OCC1OC([S-])[C@H](O)C(O)C1O.[Au+]", "note": "(stereo not given in full)", "activity change, negative = inhibition": "-17.9% [at 57.5 µM]"}, {"smiles": "CCC(CCC(C)C1CCC2C3CC=C4CC(O)CC[C@@]4(C)C3CC[C@@]12C)C(C)C", "note": "(stereo not given in full)", "activity change, negative = inhibition": "-25.3% [at 57.5 µM]"}, {"smiles": "C[C@]12CCC(=O)C=C1CCC1C2C(=O)C[C@]2(C)C1CC[C@]2(O)C(=O)CO", "note": "(stereo not given in full)", "activity change, negative = inhibition": "20.5% [at 57.5 µM]"}, {"smiles": "OCC1O[C@H](OC2C(CO)O[C@@](O)(CO)C2O)C(O)C(O)C1O", "note": "(stereo not given in full)", "activity change, negative = inhibition": "50.5% [at 57.5 µM]"}, {"smiles": "CC1(C)OC2CC(=O)OC[C@@]23C1CC(=O)[C@]1(C)C3CC[C@@]2(C)C(c3ccoc3)OC(=O)C3O[C@@]321", "note": "(stereo not given in full)", "activity change, negative = inhibition": "-9.6% [at 57.5 µM]"}, {"smiles": "COC(=O)C(Cc1ccccc1)NC(=O)C(N)CC(=O)O", "note": "(stereo not drawn) (H-Asp-Phe-OMe; configuration not given here)", "activity change, negative = inhibition": "32.6% [at 57.5 µM]"}, {"smiles": "COc1ccc2cc(C(C)CO)ccc2c1", "note": "(stereo not given)", "activity change, negative = inhibition": "10.3% [at 57.5 µM]"}, {"smiles": "COC1C=CO[C@@]2(C)Oc3c(C)c(O)c4c(O)c(c(C=NN5CCN(C)CC5)c(O)c4c3C2=O)NC(=O)/C(C)=C\\C=CC(C)C(O)[C@@H](C)C(O)C(C)[C@H](OC(C)=O)C1C", "note": "(stereo not given in full)", "Potency": "20.3 µM (active)"}, {"smiles": "CC1CCC(C(C)C)C(=O)C1", "note": "(stereo not given)", "activity change, negative = inhibition": "-0.875% [at 57.5 µM]"}, {"smiles": "CC(=O)[C@]1(O)CCC2C3C=C(Cl)C4=CC(=O)C5CC5[C@@]4(C)C3CC[C@]21C", "note": "(stereo not given in full)", "activity change, negative = inhibition": "7.65% [at 57.5 µM]"}, {"smiles": "CC(=O)N[C@@H]1C(O)OC(CO)C(O)C1O", "note": "(stereo not given in full)", "activity change, negative = inhibition": "-2.49% [at 57.5 µM]"}, {"smiles": "C/C1=C2N=C(/C=C3N=C(/C(C)=C4\\[N-]C(C)(C5N=C1C(C)(CCC(=O)NCC(C)OP(=O)([O-])O[C@H]1C(O)C(n6cnc7cc(C)c(C)cc76)O[C@@H]1CO)C5CC(N)=O)C(C)(CC(N)=O)C4CCC(N)=O)C(C)(CC(N)=O)C\\3CCC(N)=O)C(C)(C)C/2CCC(N)=O.[CH2-]C1OC(n2cnc3c(N)ncnc32)C(O)C1O.[Co]", "note": "(stereo not given in full)", "Potency": "14.4 µM (active)"}, {"smiles": "O=C1OC(CO)C(O)C(O)C1O", "note": "(stereo not given)", "activity change, negative = inhibition": "-2.76% [at 57.5 µM]"}, {"smiles": "Nc1nc2ncc(CNc3ccc(C(=O)NC(CCC(=O)O)C(=O)O)cc3)nc2c(=O)[nH]1", "note": "(stereo not given)", "activity change, negative = inhibition": "-8.41% [at 57.5 µM]"}]}, {"assay": "S16 Schwann cell PMP22 intronic element beta-lactamase assay (AID 624044); also: nearly all actives have a fitted effect of over 15% in size;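 as to ratio activity, negative = inhibition: 0% = DMSO and -100% = potassium clavulanate positive control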", "conditions": "S16 rat Schwann cells, PMP22 element beta-lactamase FRET, 24 h; series mostly up to 17.1 µM; ratio activity, negative = inhibition: at the top concentration", "how_it_was_run": "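Rat S16 Schwann cells with beta-Lac driven by a PMP22 intronic element, compound-treated 24 h at 37 °C. LiveBLAzer FRET B/G read: 460 nm normalized to potassium clavulanate vs DMSO; 535 nm FRET as viability; concentration-effect curves classified.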", "values": [{"smiles": "CC(=O)OC1CCC2C3CCc4cc(O)ccc4C3CCC12C", "note": "(stereo not given)", "ratio activity, negative = inhibition": "-13% [at 38.3 µM]"}, {"smiles": "CN1CC(=O)N=C1N", "ratio activity, negative = inhibition": "0.887% [at 38.3 µM]"}, {"smiles": "OCC1OC([S-])[C@H](O)C(O)C1O.[Au+]", "note": "(stereo not given in full)", "ratio activity, negative = inhibition": "-3.68% [at 38.3 µM]"}, {"smiles": "CC(C)C1CCC(C(=O)NC(Cc2ccccc2)C(=O)O)CC1", "note": "(stereo not given)", "ratio activity, negative = inhibition": "1.47% [at 38.3 µM]"}, {"smiles": "CCC(CCC(C)C1CCC2C3CC=C4CC(O)CC[C@@]4(C)C3CC[C@@]12C)C(C)C", "note": "(stereo not given in full)", "ratio activity, negative = inhibition": "10.3% [at 38.3 µM]"}, {"smiles": "OCC1O[C@H](OC2C(CO)O[C@@](O)(CO)C2O)C(O)C(O)C1O", "note": "(stereo not given in full)", "ratio activity, negative = inhibition": "1.78% [at 38.3 µM]"}, {"smiles": "CC1(C)OC2CO[C@]3(COS(N)(=O)=O)OC(C)(C)OC3C2O1", "note": "(stereo not given in full)", "ratio activity, negative = inhibition": "0.708% [at 38.3 µM]"}, {"smiles": "CCOC(=O)C1=CC(OC(CC)CC)C(NC(C)=O)C(N)C1", "note": "(stereo not given)", "ratio activity, negative = inhibition": "-5.19% [at 38.3 µM]"}, {"smiles": "COC1C=CO[C@@]2(C)Oc3c(C)c(O)c4c(O)c(c5c(nc6cc(C)ccn65)c4c3C2=O)NC(=O)/C(C)=C\\C=CC(C)C(O)[C@@H](C)C(O)C(C)[C@@H](OC(C)=O)C1C", "note": "(stereo not given in full)", "ratio activity, negative = inhibition": "1.3% [at 38.3 µM]"}, {"smiles": "COC(=O)C(Cc1ccccc1)NC(=O)C(N)CC(=O)O", "note": "(stereo not drawn) (H-Asp-Phe-OMe; configuration not given here)", "ratio activity, negative = inhibition": "5.48% [at 38.3 µM]"}, {"smiles": "C[C@]12C=CC(=O)C=C1CCC1C2C(O)C[C@]2(C)C1CC[C@]2(O)C(=O)CO", "note": "(stereo not given in full)", "ratio activity, negative = inhibition": "-12.1% [at 38.3 µM]"}, {"smiles": "CC1(C)S[C@H]2C(NC(=O)[C@@H](N)c3ccc(O)cc3)C(=O)N2[C@@H]1C(=O)O", "note": "(stereo not given in full)", "ratio activity, negative = inhibition": "3.01% [at 38.3 µM]"}, {"smiles": "CC(C)=CCC[C@](C)(O)C1CC=C(C)CC1", "note": "(stereo not given in full)", "ratio activity, negative = inhibition": "9.26% [at 38.3 µM]"}, {"smiles": "CO[C@]12C(COC(N)=O)C3=C(C(=O)C(C)=C(N)C3=O)N1CC1NC12", "note": "(stereo not given in full)", "Potency": "8.91 µM (active)"}, {"smiles": "C[C@]1(c2ccccc2)OC(C(=O)O)=CC1=O", "ratio activity, negative = inhibition": "5.72% [at 38.3 µM]"}, {"smiles": "CC(=O)N[C@H](CC(C)C)C(=O)O", "ratio activity, negative = inhibition": "0.444% [at 38.3 µM]"}, {"smiles": "COc1ccc2cc(C(C)CO)ccc2c1", "note": "(stereo not given)", "ratio activity, negative = inhibition": "5.33% [at 38.3 µM]"}, {"smiles": "CCCC(=O)O[C@]1(C(=O)CO)CCC2[C@@H]3CCC4=CC(=O)CC[C@]4(C)C3C(O)C[C@]21C", "note": "(stereo not given in full)", "ratio activity, negative = inhibition": "-2.08% [at 38.3 µM]"}, {"smiles": "CC(=O)[C@]1(O)CCC2C3C=C(Cl)C4=CC(=O)C5CC5[C@@]4(C)C3CC[C@]21C", "note": "(stereo not given in full)", "ratio activity, negative = inhibition": "6.9% [at 38.3 µM]"}, {"smiles": "CC(=O)N[C@@H]1C(O)OC(CO)C(O)C1O", "note": "(stereo not given in full)", "ratio activity, negative = inhibition": "-1.71% [at 38.3 µM]"}, {"smiles": "O=C1OC(CO)C(O)C(O)C1O", "note": "(stereo not given)", "ratio activity, negative = inhibition": "4.89% [at 38.3 µM]"}, {"smiles": "CNC1C(OC2C(O[C@@H]3C(O)C(O)[C@@H](N=C(N)N)C(O)C3N=C(N)N)OC(C)[C@@]2(O)CO)OC(CO)C(O)C1O", "note": "(stereo not given in full)", "ratio activity, negative = inhibition": "0.412% [at 38.3 µM]"}, {"smiles": "Nc1nc2ncc(CNc3ccc(C(=O)NC(CCC(=O)O)C(=O)O)cc3)nc2c(=O)[nH]1", "note": "(stereo not given)", "ratio activity, negative = inhibition": "1.64% [at 38.3 µM]"}]}]}
